Hits are enriched below; roughly 4.1% of the tested compounds scored in any of these assays.
NSD2 inh – inhibitors of human histone methyltransferase NSD2; O96028; NSD2 peptide methylation, AlphaScreen, 120 min; inhibition, % at 12.5 µM; 310,000 compounds, 0.54% hits; in the data active = inhibition above about 50%
Env fusion inh – inhibitors of HIV Env-mediated cell fusion. 360,000 compounds, 1.1% hits. HeLa-JRFL Env/CEM21 cell fusion, luciferase. inhibition, % at 12.3 µM;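 active = mean replicate inhibition score of at least 50 and every replicate individually at or above 50; inconclusive = only one of the two criteria met; inactive = mean below 50 and not all replicates reaching 50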;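 also: 0% = plate neutral controls and 100% = maraviroc near 300 nM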
PglD DTNB – inhibitors of Campylobacter jejuni PglD acetyltransferase; 360,000 compounds, 0.098% hits; purified PglD enzyme, DTNB colorimetric CoA detection; AID 602405; inhibition, % at 12.5 µM; in the data active = inhibition above about 16%, passing the limit was not always enough; inconclusive = no clear call, values can overlap the other calls
ALR inh – inhibitors of human sulfhydryl oxidase ALR | 290,000 compounds, 3.8% hits | purified ALR, DTT oxidation, H2O2 HRP-luminol luminescence | P55789 | inhibition, % (test concentration not listed) | AID 485317;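 active = mean replicate inhibition above about 79%, with every replicate also reaching it, limit read from the data; inconclusive = only one of the two criteria met; inactive = mean below limit and not every replicate reaching it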
Casp6 inh – caspase-6 (human) enzyme inhibition | AID 686996 | 350,000 compounds, 0.53% hits | P55212 | inhibition, % at 12.5 µM | purified caspase-6, Z-VEID-R110 cleavage fluorescence;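 active = mean inhibition across replicates at least about 35%, with every replicate also reaching that limit, limit read from the data; inconclusive = only one of the two criteria met; inactive = neither criterion met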;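 also: 0% = median of neutral control wells and 100% = no fluorescence left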
CFTR F508del cor – correctors of CFTR F508del function in bronchial epithelial cells | 350,000 compounds, 0.36% hits | CFBE cells, YFP halide quenching; stimulated with forskolin plus potentiator P3; % fluorescence drop versus neutral controls | activity (quench increase), % at 7.58 µM;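 active = mean added fluorescence quench of at least 8% versus neutral control, with both replicates also reaching 8%; inconclusive = only one of the mean or replicate conditions met; inactive = mean below 8% and not both replicates reaching 8%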;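 also: cells transiently co-express mutant CFTR-F508del with the halide-sensitive YFP; corrector assay measuring rescue of mutant channel to the surface after 24 h compound exposure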
* marks the source's active call; other numbers are inactive results; u = inconclusive; x = no result given; [ ] = dose if it differs, or a comment.

SMILES | NSD2 inh | Env fusion inh | PglD DTNB | ALR inh | Casp6 inh | CFTR F508del cor
O=C(C[C@@H]1C[C@@H]2c3cc(NC(=O)NC4CCCC4)ccc3O[C@@H]2[C@@H](CO)O1)NCc1ccccn1 | x | x | x | x | 0.4 | 0.2
CC(=O)N1[C@H](CO)[C@H]2c3ccccc3N(C(=O)c3ccccc3)C[C@H]21 | x | x | -0.6 | x | 1.5 | 0.2
C[C@@H]1CN([C@H](C)CO)C(=O)Cc2cc(NS(=O)(=O)c3cccs3)ccc2O[C@H]1CN(C)Cc1ccc2c(c1)OCO2 | x | 6.8[16.7 µM] | -2.7 | x | 3.8 | -0.4
Cc1nc2c(C)cccc2cc1C(=O)N/N=C/c1ccc(O)cc1 | -1.5 | 21.0 | x | 99.4* | 0.5 | x
Cc1ccc(NC(=O)CCCCCC2NC(=O)NC2C)cc1 (stereo unspecified) | 135.5* | x | 0.8 | 5.2 | 5.1 | -2.2
CCc1ccc(C2=CC(c3cc(Br)ccc3F)n3ncnc3N2)cc1 (stereo unspecified) | x | 25.9 | -3.0 | 3.1 | x | x
COCC(=O)Nc1ccc2c(c1)C(=O)N(C)[C@@H]1CC[C@@H](CC(=O)NCc3cccc(F)c3)O[C@H]1CO2 | x | 19.8[16.7 µM] | -7.4 | x | x | 2.4
COc1ccccc1C1Nc2ccccc2NC2=C1C(=O)CC(C)(C)C2 (stereo unspecified) | -0.2 | 10.4 | -6.3 | 98.8* | 5.2 | 2.0
COc1ccccc1S(=O)(=O)N1[C@@H]2CNC[C@H]1[C@H]2c1ccc(-c2ccccc2C)cc1 | x | x | x | x | -0.9 | -2.2
O=C(CCN1CCCCC1)N[C@@H]1CC[C@H](CCNS(=O)(=O)c2ccc(Cl)cc2)O[C@@H]1CO | x | -4.0[16.7 µM] | 7.2 | x | -1.9 | 3.2
COc1ccc2c3c(n(C)c2c1)[C@@H](CO)N(C(=O)c1ccccn1)CC31CCN(C(C)=O)CC1 | x | x | x | x | 1.3 | 0.9
COc1ccc(CN2C[C@@H](C)[C@H](OC)CN(C)C(=O)c3ccc(NC(C)=O)cc3OC[C@H]2C)cc1 | x | x | x | x | -1.8 | 1.5
CN1C(=O)c2cc(NC(=O)c3ccc(C(F)(F)F)cc3)ccc2OC[C@@H]2O[C@@H](CC(=O)O)CC[C@@H]21 | x | 12.7[16.7 µM] | 2.2 | x | 0.3 | -1.1
COc1ccc(C2=Nn3c(nnc3-c3ccncc3)SC2)cc1 | 1.8 | 96.2* | -4.6 | -0.5 | x | x
CC(C)c1ccc(/C=C/C(=O)CCC(=O)O)cc1 | 0.4 | -54.6 | x | 97.8* | 3.0 | -0.6
CCOC(=O)c1c(C)[nH]c(C(=O)N/N=C/c2ccc(OC)c(OC)c2)c1C | 6.8 | -117.2 | 1.6 | -6.9 | -3.5 | 9.8*
O=C(NCc1ccccc1)/C(=C/c1ccco1)NC(=O)c1ccco1 | -1.2 | 4.8 | -1.2 | 93.2* | 1.1 | -0.3
C=CCNC(=O)c1ccc(CSc2nc3ccccc3s2)cc1 | -2.6 | -8.8 | -3.4 | 98.8* | 8.9 | 7.4
O=C(C[C@H]1C[C@@H]2c3cc(NC(=O)C4CCOCC4)ccc3O[C@@H]2[C@@H](CO)O1)NCc1ccccc1F | x | 82.0*[16.7 µM] | 1.4 | x | -2.5 | -3.8
CC(Nc1nc(-c2ccc(F)cc2)cs1)c1nc2cc(C(F)(F)F)ccc2n1CCCO (stereo unspecified) | x | 74.7* | 2.6 | 34.3 | 0.6 | -0.8
Cc1nn(C)c2ncc(C(=O)c3ccccc3O)cc12 | 2.6 | 7.4 | 2.1 | 2.3 | 2.0 | 1.8
CO[C@H]1CC[C@@H]2CCOc3ccc(C#N)cc3C(=O)N(C)C[C@H](C)C(=O)N(C)C[C@H]1O2 | x | -12.6[16.7 µM] | 1.7 | x | 6.8 | x
Cc1c([C@H]2[C@@H](CC#N)C2(C)C)c2ccccc2n1C | -0.6 | x | -5.1 | 97.1* | x | x
CS(=O)(=O)Nc1ccc2c(c1)[C@H]1C[C@H](CC(=O)NCc3ccccc3)O[C@@H](CO)[C@H]1O2 | x | -1.1[16.7 µM] | 0.8 | x | 1.7 | -0.1
Cc1cc(=O)oc(C)c1C(=O)NNC(=O)C1(C)CC1Br (stereo unspecified) | -1.3 | 6.9 | 5.3 | -4.9 | -0.7 | 2.3
SMILES | NSD2 inh | Env fusion inh | PglD DTNB | ALR inh | Casp6 inh | CFTR F508del cor
C[C@@H]1CN([C@H](C)CO)C(=O)c2cccc(NS(=O)(=O)c3ccc(Cl)cc3)c2O[C@H]1CN(C)CC1CCCCC1 | x | 88.4*[16.7 µM] | 0.8 | x | 0.7 | -0.2
COc1ccc(-c2cc3nc(C)n(N)c(=O)c3s2)cc1 | -4.2 | 84.0* | 6.7 | -1.7 | -3.1 | -2.5
C[C@@H]1CN([C@H](C)CO)C(=O)c2cccc(NS(C)(=O)=O)c2O[C@H]1CN(C)C | x | -25.3[16.7 µM] | 3.3 | x | 2.3 | 0.1
O=C(/C=C/C(=O)N1CCc2ccccc2C1)N1CCc2ccccc2C1 | 0.6 | -10.7 | x | 85.4* | 7.2 | -3.2
O=c1cc(CSc2nc3ccccc3[nH]2)c2ccccc2[nH]1 | x | x | 0.2 | 91.3* | 1.0 | -1.6
O=c1cc(CN2CCOCC2)c2ccc(O)c(O)c2o1 | 3.2 | -4.8 | -3.4 | 99.3* | -12.1 | 0.8
CC1CCCC(C)N1C(=O)C1CCCCC1 (stereo unspecified) | x | 7.0 | 1.1 | -29.2 | 58.8* | x
Cc1ccc2nc(NC(=O)CSc3nc4c(c(=O)n3C)SC(C)C4)sc2c1 (stereo unspecified) | x | x | -0.8 | 98.6* | x | x
CO[C@@H]1CN(C)C(=O)c2ccc(NS(=O)(=O)c3ccccc3)cc2OC[C@@H](C)N(Cc2cccnc2)C[C@@H]1C | x | -16.4[16.7 µM] | -1.8 | x | x | -5.1
CC=Cc1ccc2n(c1=O)C[C@H]1[C@H](CO)[C@@H](C(=O)NCCC)[C@@H]2N1C(=O)c1ccccc1 (mixture of isomers) | x | x | 0.2 | x | -3.0 | 0.2
Cc1cccc(-n2c(C)n[nH]c2=S)c1C | 1.0 | -10.1 | 0.6 | 77.1* | x | x
C[C@H]1CN([C@@H](C)CO)C(=O)c2cc(-c3ccc(C#N)cc3)cnc2O[C@@H]1CN(C)CC1CCCCC1 | x | 20.9[16.7 µM] | -12.5 | x | 1.9 | -0.3
COc1cc(/C(C)=N/NC(=O)C(O)(c2ccccc2)c2ccccc2)ccc1O | -3.6 | -7.3 | x | 98.4* | 3.0 | 0.5
COc1ccc2c3c(n(C)c2c1)[C@@H](CO)N(CC1CCOCC1)CC31CCN(C(=O)Nc2ccccc2)CC1 | x | x | x | x | x | -1.2
Cc1ccc(NC(=O)N2CCN(C(=O)C3CCCO3)CC2)cc1 (stereo unspecified) | -1.4 | -27.5 | -3.4 | -3.2 | -1.0 | -1.5
COc1cc2nc(NC(=O)c3ccccc3)sc(=O)c2cc1OC | 0.4 | 59.3* | -5.0 | x | 1.5 | 0.4
O=C(CNCC1CCCO1)Nc1ccccc1N1CCCCCC1 (stereo unspecified) | 3.3 | -16.8 | -3.1 | 98.5* | x | x
CC/C(=N\NC(=O)CCC(=O)NCc1ccccc1)c1ccc(O)cc1 | -0.7 | -8.6 | -4.1 | 98.8* | 1.7 | -2.4
COc1ccc2c3c([nH]c2c1)[C@H](CO)N(C(=O)Nc1c(C)noc1C)CC31CCN(CC2CCCC2)CC1 | x | x | x | x | 0.0 | 0.3
COCC(=O)N(C)C[C@@H]1Oc2ncc(-c3ccccc3F)cc2C(=O)N([C@@H](C)CO)C[C@H]1C | x | -9.9[16.7 µM] | 4.1 | x | -2.8 | -0.1
Oc1c(C2=NCCNC(C(F)(F)F)=C2)ccc2ccccc12 | 25.9 | -166.8 | x | x | 17.8 | -0.1
CCCc1nc(SCC(=O)c2ccc(OC)cc2)c2ccccc2n1 | -2.9 | 37.0 | 2.7 | 89.6* | 1.4 | 5.0
O=C(Nc1ccccc1F)N1CC(=O)N2[C@H](CO)[C@H](c3ccc(C#Cc4ccc(F)cc4)cc3)[C@H]2C1 | x | x | x | x | -1.8 | 3.9
COCCCN1C(=O)C(=O)/C(=C(/O)c2ccc3c(c2)OCCO3)C1c1ccc(C(=O)OC)cc1 (stereo unspecified) | -0.6 | x | -7.8 | 84.6* | x | x
CN(CCCNC(=O)c1cccc(N2CCCC2=O)c1)c1ccccc1 | x | x | x | 98.4* | x | x

Source: PubChem (Broad Institute)
